Screening data from PubChem.
Myeloid diff MLP = induction of myeloid progenitor differentiation, primary screen, cell-based, flow cytometry, MLPCN library. 1% of 360,000 active. AID 624256, 2012. calls only at 10 µM. ER-HoxA9 myeloid progenitors, lysozyme-GFP differentiation;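 active means normalized GFP-positive differentiation at or above the plate's own cutoff, the solvent-only control mean plus 3 SD; inconclusive means no clear call, values can overlap the other calls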;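 further: cells exposed to compound for four days before flow analysis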
CHRM1 antagonist = human M1 muscarinic receptor antagonists, primary screen, CHO-K1 cells, Fluo-8 calcium fluorescence, 1536-well. 1.3% of 360,000 active. CHO-K1 hM1, ACh EC80 antagonist. Muscarinic acetylcholine receptor M1 (Homo sapiens), P11229. AID 588852, 2011. inhibition, % at 3 µM;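 active means percent inhibition above its own plate's cutoff, namely the mean of that plate's compound wells plus 3 SD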;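 further: peak over basal fluorescence ratio during 140 s after agonist addition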
Target sequence (P11229 whole entry, looked up): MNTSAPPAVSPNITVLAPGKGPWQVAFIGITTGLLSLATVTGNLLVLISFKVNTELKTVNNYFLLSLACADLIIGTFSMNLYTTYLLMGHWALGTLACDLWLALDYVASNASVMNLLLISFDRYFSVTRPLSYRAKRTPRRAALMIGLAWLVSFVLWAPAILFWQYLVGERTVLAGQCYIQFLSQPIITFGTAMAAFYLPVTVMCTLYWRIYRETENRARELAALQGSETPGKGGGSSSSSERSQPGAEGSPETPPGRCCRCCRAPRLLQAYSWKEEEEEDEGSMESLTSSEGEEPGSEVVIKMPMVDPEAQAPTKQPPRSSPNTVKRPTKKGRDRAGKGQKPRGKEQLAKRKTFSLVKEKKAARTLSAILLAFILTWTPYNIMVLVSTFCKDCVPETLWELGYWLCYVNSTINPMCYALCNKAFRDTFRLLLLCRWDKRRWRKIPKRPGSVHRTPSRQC
SKN-1 inh = suppressors of acrylamide-induced Pgst-4::GFP reporter in worms, primary screen, SKN-1 inhibitor project, whole organism, uHTS, GFP/RFP fluorescence ratio, strain VP596. C. elegans VP596 Pgst-4::GFP/RFP ratio, 24 h. inhibition, % at 21.8 µM. 0.49% of 360,000 active;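 active means interference check ratio from 0.5 to 1.5 plus GFP to RFP signal ratio inhibition reaching or exceeding a fixed threshold, cut at about 30% in these data, passing the limit was not always enough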
ATG4B inh = ATG4B protease inhibitors, primary screen, biochemical, fluorescence, uHTS; ATG4B cleavage of LC3-PLA2, NBD-HPC fluorescence, 1 h; inhibition, % at 8.33 µM; 0.51% of 340,000 active; in the data active means inhibition above about 40%
M1 ag = human M1 muscarinic receptor agonists, primary screen, Fluo-8 calcium fluorescence, CHO-K1 cells, HTS; CHO-K1 hM1, agonist mode; 0% DMSO, 100% acetylcholine EC100; activation, % at 3 µM; Muscarinic acetylcholine receptor M1 (Homo sapiens), P11229; 0.33% of 360,000 active;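 active means activation above the run's mean compound activation plus 3 SD, cut at about 16% in these data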;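 further: peak over basal fluorescence ratio within a 140 s kinetic read after compound addition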
CHRM1 PAM = human M1 muscarinic receptor positive allosteric modulators, primary screen, CHO-K1 cells, Fluo-8 calcium fluorescence, 1536-well | Muscarinic acetylcholine receptor M1 (Homo sapiens), P11229 | activation, % at 3 µM | 0.088% of 360,000 active | CHO-K1 hM1, ACh EC20; 0% = ACh EC20, 100% = maximal ACh; in the data active means activation above about 19%, passing the limit was not always enough
Numbers stand for hits; 0 = inactive; ? = inconclusive; - = no result given; + = active, no number; ! = not confirmed by another sample. Compounds with a hit are over-represented: about 3.5% of the library has one in this group of screens.

SMILES	Myeloid diff MLP	CHRM1 antagonist	SKN-1 inh	ATG4B inh	M1 ag	CHRM1 PAM
CC(OC(=O)C1CC1)C(=O)Nc1cc(Cl)cc(Cl)c1 (stereo not given)	+	0	0	0	0	0
O=C(NCCN1CCC(n2c(=O)[nH]c3ccccc32)CC1)c1ccc(Cl)cc1Cl	0	-	0	-	-	-
CCOc1ccc(/C=N/NC(=O)C(O)c2ccccc2)c(O)c1 (stereo not given)	-	0	0	0	0	0
CN1C(=O)[C@@H]2C[C@@]3([C@@]45C[C@H]6C(=O)N(C)[C@@H](Cc7ccccc7)C(=O)N6[C@@H]4Nc4ccccc45)c4ccccc4N[C@H]3N2C(=O)[C@@H]1Cc1ccccc1	0	0	0	0	0	0
Cc1ccc(Cc2c(-c3ccco3)nc3c(C)cc(Br)cn23)cc1	+	0	0	-	0	0
NS(=O)(=O)c1ccc(CCNC(=O)CSc2nc3ccsc3c(=O)n2Cc2ccccn2)cc1	0	0	0	-	0	0
CCCCn1c(-c2nonc2NC(=O)c2ccccc2Cl)nc2ccccc21	+	0	0	0	0	0
N/C(=N\OC(=O)c1ccc(Cl)cc1)c1ccccn1	0	0	0	0	0	0
Cc1ccc(NC(=O)COC(=O)c2ccc(=O)n(Cc3ccccc3)n2)cc1F	0	0	0	0	0	0
CCOc1cccc(C(=O)NC(=S)Nc2ccc(N3CCN(CC)CC3)cc2)c1	0	81.4	0	0	0	0
CC(=O)c1ccc(OC(C)c2nc3ccccc3s2)cc1 (stereo not given)	0	0	0	0	0	0
CC1(C(=O)NCCc2ccccc2)Cc2c(-c3cccc(C(N)=O)c3)ccnc2O1 (stereo not given)	0	0	0	-	0	0
COc1ccccc1CCC(=O)OCC(=O)c1c(N)n(CC(C)C)c(=O)n(C)c1=O	0	0	0	0	0	0
CN(CC(=O)Nc1ccc(Cl)c(C(F)(F)F)c1)CC(=O)NC1CCCCC1	0	26.1	0	0	0	0
CCOc1ccccc1N1CC(C(=O)Nc2ccc(S(=O)(=O)N3CCCCC3)cc2)CC1=O (stereo not given)	0	0	0	0	0	0
COCCNC(=O)c1c(CSc2ccc(Cl)cc2)noc1C(=O)NCc1ccccc1	0	0	0	0	0	0
O=C1c2ccccc2C(c2nnnn2-c2ccc3c(c2)OCCO3)N1CCc1c[nH]c2ccccc12 (stereo not given)	0	-	0	-	-	-
NS(=O)(=O)c1ccc(N2N=C(c3ccccc3)CC2c2ccccc2Br)cc1 (stereo not given)	0	0	0	0	0	0
Cc1cc(NC(=O)CN2C(=O)NC(C)(c3ccc(OC(F)F)cc3)C2=O)no1 (stereo not given)	0	0	0	0	17.2	0
Cc1ccccc1-n1nc2c(c1NC(=O)c1c(-c3ccccc3Cl)noc1C)CSC2	0	0	0	0	0	0
CCOC(=O)c1c(NC(=O)CN2C(=O)NC(C)(c3ccc(OC(F)F)cc3)C2=O)sc(C)c1C (stereo not given)	0	0	0	0	18.1	0
N#CCC(CNc1ncc(C(F)(F)F)cc1Cl)OC(=O)c1ccc(Cl)cc1 (stereo not given)	0	0	0	0	0	0
c1csc(-c2ccc3ccccc3n2)c1	0	0	43	0	0	0
CCOC(=O)c1c(C)[nH]c(C(=O)CN2C(=O)NC(C)(c3ccc(C)cc3)C2=O)c1C (stereo not given)	0	0	0	0	21.9	0
CC(=O)c1cccc(NS(=O)(=O)c2ccc(-c3cnc(C4CC4)o3)cc2)c1	?	32.1	0	0	0	0
SMILES	Myeloid diff MLP	CHRM1 antagonist	SKN-1 inh	ATG4B inh	M1 ag	CHRM1 PAM
CCCNCc1cc(Cl)c(OCC)c(Cl)c1	?	0	41.5	0	0	0
CCN(CC)CC(=O)NN=C(c1ccccc1)c1ccccc1	0	27	0	0	0	0
C[N+]1(C)CCC(OC(=O)C(O)(c2ccccc2)C2CCCC2)C1 (stereo not given)	0	97.3	0	0	0	0
O[C@H]1C[C@H](c2ccccc2)N(CC2CCCCC2)C[C@@H]1n1cc(-c2ccc(F)cc2)nn1	0	0	0	-	0	0
CC(C)(C)NC(=O)COC(=O)c1c2c(nc3ccccc13)CCC2	0	31	0	0	0	0
C=CCN(c1ccc(C(=O)NC(C)C)cc1)S(C)(=O)=O	0	0	47	0	0	0
N#CCCN1CCN(C(=S)c2ccc(-c3cc(Cl)ccc3Cl)o2)CC1	0	30	0	0	0	0
CC(C)CCNC(=O)NC(=O)COc1c(F)c(F)cc(F)c1F	0	0	60	0	0	0
O=C(Nc1ccccc1)N1CCN(c2nc(-c3ccccc3)ns2)CC1	0	32	0	0	0	0
C[C@@H]1CCCCO[C@H](CN(C)C(=O)Nc2ccc3c(c2)OCO3)[C@H](C)CN([C@@H](C)CO)C(=O)c2cc(NS(=O)(=O)c3ccc(Cl)cc3)ccc2O1	0	0	0	-	0	0
CCOC(=O)c1[nH]ncc1CN1CCCC(C(=O)c2ccc(C(C)(C)C)cc2)C1 (stereo not given)	0	38	0	0	0	0
O=C(CO/N=C/c1ccccc1OC(F)F)NCc1ccco1	0	0	0	0	0	26
CC(C)COC(=O)N1CCCCC1c1cc(C(=O)NCc2ccccc2)no1 (stereo not given)	0	0	0	-	0	0
Cc1ccc(C(=O)CCC(=O)NC2=NCCS2)cc1	0	0	0	0	0	0
COc1cc([N+](=O)[O-])ccc1-c1ccc(/C=N/NC(N)=O)o1	+	0	0	0	0	0
O=C1c2ccc([N+](=O)[O-])cc2C(=O)N1c1ccc([N+](=O)[O-])cn1	0	0	0	0	0	0
CCCN1/C(=C(\C#N)C2=NS(=O)(=O)c3ccccc32)N(C)c2ccccc21	0	0	0	0	0	0
O=C(Nc1ccccc1Cl)N1CCCN(c2nc(-c3ccccc3)ns2)CC1	0	0	0	0	0	0
Cc1cc(C)c(S(=O)(=O)c2ccccc2F)c(=O)[nH]1	0	0	0	0	0	0
O=c1cc(-c2ccccc2)c2c([nH]1)CCCC2	0	0	0	0	0	0
CC(C)NC(=O)C1(C)CCN1C(=O)c1c(F)cccc1F (stereo not given)	0	0	0	-	0	0
CC(=O)c1ccc(NC(=S)NC(NC(=O)c2ccco2)C(Cl)(Cl)Cl)cc1 (stereo not given)	0	0	0	0	17	0
Fc1cccc(Nc2c3c(nc4ccccc24)CCC3)c1	0	0	0	0	0	0
CC(C)CCC(C)NC(=O)CN1C(=O)NC(C)(c2ccc3ccccc3c2)C1=O (stereo not given)	0	0	0	0	24.6	0
CC1(C)CC(N2CCN(CCO)CC2)=CC(=S)N1	+	0	0	0	0	0
CCN1CCN(Cc2ccc(NC(=O)c3ccc(C)c(NC(=O)N4CCNC4=O)c3)cc2C(F)(F)F)CC1	+!	0	0	0	0	0
